The structures appear in SMILES notation. Results filed as inconclusive are left out. A call without a number means that no potency is given here. The source made the active and inactive calls. The call rests on the fitted dose curve; in most records, active means well fitted cell-killing curve with a large enough effect; inconclusive means small, poorly fitted or top-dose-only effect, or effect the other way; inactive means no such curve, though single readings can be large or run the other way.
Potency means the concentration at half of the fitted maximal effect.

The nature of the experiment: qHTS assay to identify small molecule inhibitors of chordoma cells - UCH-1 (AID 1259355). Further: nearly all actives have a fitted effect of over 55% in size. Conditions: UCH-1 chordoma viability, CellTiter-Glo, 48 h, combination; series mostly up to 46.1 µM. The procedure, abridged:
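A 48hr growth-inhibition format: each drug tested at 15 concentrations together with added auranofin, camptothecin, doxorubicin, rubitecan and topotecan, with cell viability quantified as CellTiter-Glo luminescence.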
Background: qHTS replaces the single test concentration by a dilution series.
For the compound `CCCN1CCCC2Cc3[nH]ncc3CC21` (stereo unspecified), the Potency entry was “inactive”.

With `Clc1ccc(C(Cn2ccnc2)OCc2csc3c(Cl)cccc23)c(Cl)c1` (stereo unspecified), the Potency result is “inactive”. Consider `O=S(=O)(O)c1cc(O)ccc1O`, for which the Potency entry is “inactive”. Under `CCOc1ccc2c3c1O[C@H]1[C@@H](O)C=C[C@H]4[C@@H](C2)N(C)CC[C@@]341` stands “inactive”; under `O=C(OCCN1CCCCC1)C(O)(c1ccccc1)c1ccccc1`, “inactive”. To `CC(=O)Oc1ccc2c3c1O[C@H]1[C@@H](OC(C)=O)C=C[C@H]4[C@@H](C2)N(C)CC[C@@]341` belongs “inactive”. Under `CCC1C(C)=NN=C(c2ccc(OC)c(OC)c2)c2cc(OC)c(OC)cc21` (stereo unspecified) stands “inactive”. On to `[N-]=[N+]=CC(=O)OCC(N)C(=O)O` (stereo unspecified), for which the Potency entry is “inactive”. Under `OC[C@@H](O)[C@H]1O[C@@H]2O[C@@H](C(Cl)(Cl)Cl)O[C@@H]2[C@H]1O` stands “inactive”; under `O=c1c2ccccc2[se]n1-c1ccccc1`, “inactive”; under `O=C(CCl)c1ccc(Oc2ccc(C(=O)CCl)cc2)cc1`, “inactive”. As for `Clc1ccc(Cl)cc1`, the Potency result was “inactive”. Under `C[C@@H](Cc1ccccc1)NCCC(c1ccccc1)c1ccccc1` stands “inactive”; under `CCN(CC)C(=O)N[C@H]1C[C@@H]2c3cccc4[nH]cc(c34)C[C@H]2N(C)C1`, “inactive”.

On to `CC(=O)[C@H]1CC[C@H]2[C@@H]3CC[C@@H]4C[C@H](O)CC[C@]4(C)[C@H]3CC[C@]12C`, for which the Potency result is “inactive”.

In the case of `CO[C@H]1[C@@H](O)C[C@H](O[C@H]2[C@@H](O)C[C@H](O[C@H]3[C@@H](O)C[C@H](O[C@H]4CC[C@@]5(C)[C@H](CC[C@@H]6[C@@H]5C[C@@H](O)[C@]5(C)[C@@H](C7=CC(=O)OC7)CC[C@]65O)C4)O[C@@H]3C)O[C@@H]2C)O[C@@H]1C`, the Potency was 0.355 µM [with auranofin plus four topoisomerase inhibitors] (active).

For the compound `F/C(COc1ccc2c(c1)[nH]c1ccccc12)=C1/CN2CCC1CC2`, the Potency entry is “inactive”.

Turning to `CCC(C)(S(=O)(=O)CC)S(=O)(=O)CC`, the Potency entry is “inactive”. Under `O=C1C2CC=CCC2C(=O)N1SC(Cl)(Cl)Cl` (stereo unspecified) stands 12.6 µM (active); under `c1ccc(C2(N3CCCC3)CCCCC2)cc1`, “inactive”. To `N#CC(C#N)=Cc1cc(O)c(O)c(O)c1` belongs “inactive”; to `CCC(=O)O[C@]1(c2ccccc2)CCN(C)C[C@H]1C`, “inactive”; to `CC(C)(O)C1C2OC(=O)C1C1(O)CC3OC34C(=O)OC2C14C` (stereo unspecified), “inactive”. In the case of `CC1CCC(C(C)C)C(OC(=O)c2ccccc2N)C1` (stereo unspecified), the Potency result was “inactive”. For the compound `C[C@]12CC[C@H](OS(=O)(=O)O)CC1=CC[C@@H]1[C@@H]2CC[C@]2(C)C(=O)CC[C@@H]12`, the Potency result is “inactive”. To `CCCCCc1cc(O)c2c(c1)OC(C)(C)[C@@H]1CCC(C)=C[C@@H]21` belongs “inactive”. Regarding `CN(C)[C@@H]1C(=O)C(C(N)=O)=C(O)[C@@]2(O)C(=O)C3=C(O)c4c(O)ccc(Cl)c4[C@@](C)(O)[C@H]3C[C@@H]12`, the Potency entry was “inactive”. To `C=C[C@H]1CN2CC[C@H]1C[C@H]2[C@H](OC(=O)OCC)c1ccnc2ccc(OC)cc12` belongs “inactive”; to `C[C@]12C=CC(=O)C=C1CC[C@@H]1[C@@H]2CC[C@]2(C)OC(=O)CC[C@@H]12`, “inactive”; to `O=C(C[C@@H]1NCCC[C@H]1O)Cn1cnc2cc(Br)c(Cl)cc2c1=O`, “inactive”.

For `CCCCCl`, the Potency entry is “inactive”.

With `O=C(NC(=O)c1c(F)cccc1F)Nc1ccc(Cl)c(Oc2ncc(C(F)(F)F)cc2Cl)c1`, the Potency result is “inactive”. To `O=c1[nH]cc(N(CCCl)CCCl)c(=O)[nH]1` belongs “inactive”. Under `CN1[C@@H]2CC[C@H]1CC(OC1c3ccccc3CCc3ccccc31)C2` (stereo partly specified) stands “inactive”. To `N#CC1(N2CCCCC2)CCCCC1` belongs “inactive”; to `COC(COC(N)=O)C1=C(N2CC2)C(=O)C(C)=C(N2CC2)C1=O` (stereo unspecified), 2.24 µM (active).

The values above are taken from PubChem BioAssay (NCATS).
